The list is not random: actives were taken first. Their share in the collection is about 18%.
HepG2 viability: qHTS for Inhibitors of TGF-b: Cytotox Counterscreen; HepG2 CAGA-GFP viability, ATP luminescence, 18 h; Potency, µM (top dose mostly 46.1 µM), for inactives: at the highest dose activity change, negative = cytotoxicity, usual class: cytotoxic; 0.76% of 410,000 active; AID 588856, 2011; also: potency is read from the fitted curve at half-maximal effect
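CellTiter-Glo luminescence gave cytotoxicity after 18 hours at 37 degrees C. The cells were HepG2 CAGA-GFP in 1% FBS DMEM, stimulated with 500 pg/mL TGF-beta after compound addition. %Activity was normalised to no-cell wells (complete cell-killing) and DMSO (no toxicity), and curves were fitted and classified.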
TDP1 cell CPT: qHTS for Inhibitors of human tyrosyl-DNA phosphodiesterase 1 (TDP1): qHTS in cells in presence of CPT. chicken DT40 Tdp1-/-;hTDP1 cells + 20 nM CPT, ATP luminescence, 48 h. Potency, µM (top dose mostly 46.2 µM), for inactives: at the top dose activity change, negative = growth inhibition, actives largely listed as inhibitors. 12% of 420,000 active; also: potency is read from the fitted curve at half-maximal effect; % is scaled to controls: 0 for no effect and ±100 for the full control effect; nearly all actives have a fitted effect of over 55% in size
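Chicken DT40 Tdp1-/- cells stably complemented with human TDP1 were seeded at 400 cells/well in medium containing 20 nM camptothecin, exposed to pin-transferred compounds, and grown at 37 °C for at least 48 hr. Viability was read as ATP luminescence.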
TGFb SMAD3 inh: qHTS for Inhibitors of TGF-b. HepG2 CAGA-GFP TGF-b/SMAD3 reporter, GFP fluorescence, 18 h; TGF-beta stimulated, 500 pg/mL final. Potency, µM (top dose mostly 46.1 µM), for the others: at the highest dose activity, negative = inhibition, most hits filed as inhibitors. 1.2% of 410,000 active; also: potency is read from the fitted curve at half-maximal effect; % is scaled to controls: 0 for no effect and ±100 for the full control effect; nearly all actives have a fitted effect of over 65% in size
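GFP signal (ex488/em500-530) from TGF-beta-stimulated HEPG2 CAGA-GFP cells, 500 pg/mL final, 18 h at 37 degrees C in DMEM plus 1% FBS, normalized to unstimulated and DMSO-stimulated controls.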
TDP1 block: qHTS Assay for Inhibitors of Tyrosyl-DNA Phosphodiesterase (TDP1); recombinant TDP1, AlphaScreen DNA substrate cleavage; Potency, µM (top dose mostly 130 µM), inactives show at the top dose activity change, negative = inhibition, most hits filed as inhibitors; 0.28% of 350,000 active; also: potency is read from the fitted curve at half-maximal effect; % is scaled to controls: 0 for no effect and ±100 for the full control effect; nearly all actives have a fitted effect of over 40% in size
Target sequence (Q9NUW8 whole entry, looked up): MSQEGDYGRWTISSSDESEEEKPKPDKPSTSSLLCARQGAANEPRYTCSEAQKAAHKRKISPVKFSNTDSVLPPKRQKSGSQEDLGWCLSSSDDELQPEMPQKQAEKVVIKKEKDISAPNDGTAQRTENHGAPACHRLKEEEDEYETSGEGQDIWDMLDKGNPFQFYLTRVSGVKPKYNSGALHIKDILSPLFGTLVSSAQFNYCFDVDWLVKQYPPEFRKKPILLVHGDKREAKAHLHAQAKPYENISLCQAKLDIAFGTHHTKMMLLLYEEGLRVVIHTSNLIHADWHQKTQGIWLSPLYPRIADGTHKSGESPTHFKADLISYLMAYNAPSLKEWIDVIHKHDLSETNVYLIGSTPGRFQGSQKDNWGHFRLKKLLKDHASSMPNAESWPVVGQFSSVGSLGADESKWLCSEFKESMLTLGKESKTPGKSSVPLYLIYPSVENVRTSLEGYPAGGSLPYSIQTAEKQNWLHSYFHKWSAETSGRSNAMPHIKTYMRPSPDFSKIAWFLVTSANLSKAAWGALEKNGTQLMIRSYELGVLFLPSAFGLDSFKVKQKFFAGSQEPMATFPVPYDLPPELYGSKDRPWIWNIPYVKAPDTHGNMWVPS
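Tdp1 1 nM final; 15 min RT w/ cpd; substrate 15 nM, 5 min; beads 10 ug/ml, 10 min; AlphaScreen read. Neg ctrl: no enzyme.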
IL1B secr inh: qHTS for Inhibitors of Inflammasome Signaling: IL-1-beta AlphaLISA Primary Screen. THP-1 LPS/ATP IL-1B secretion, AlphaLISA, 16 h; stronger effect = lower value. activity change, % at 57.5 µM. 4.7% of 360,000 active. AID 743279, 2014; in the data active = activity change below about -50%; inconclusive = mostly about -30% to -49%; also: % is scaled to controls: 0 for no effect and ±100 for the full control effect
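THP-1 cells pretreated 1 hr with compounds (up to 57.5 uM final), then stimulated with LPS (250 ng/mL final) plus ATP (1.25 mM final); secreted IL-1B measured by AlphaLISA after 16 hr, decreased signal indicating inhibition.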
TDP1 cell noCPT: qHTS for Inhibitors of human tyrosyl-DNA phosphodiesterase 1 (TDP1): qHTS in cells in absence of CPT; AID 686978, 2013; 15% of 420,000 active; Potency, µM (top dose mostly 46.2 µM), inactives show top-dose activity change, negative = growth inhibition, most hits filed as inhibitors; DT40 Tdp1-/- hTDP1 cells, no CPT, ATP luminescence, 48 h; also: potency is read from the fitted curve at half-maximal effect; % is scaled to controls: 0 for no effect and ±100 for the full control effect; nearly all actives have a fitted effect of over 55% in size
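Cells were dispensed at 400 per well, compounds added by pin tool, plates incubated ≥48 hr at 37 °C, then CellTiter-Glo added for 30 min at room temperature before luminescence reading. Line: DT40 Tdp1-/- complemented with hTDP1; camptothecin omitted.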
Starred values were filed as active, the others as inactive; [ ] = remark or other dose. Unless noted, calls follow the shape of the dose curve; as a rule, active = well fitted curve in the direction sought with a large enough effect; inconclusive = small, poorly fitted or top-dose-only effect, or another doubt; inactive = no such curve, though single readings can be large; an effect the other way counts as inactive or inconclusive.

Screening CC(C)(C)OC(=O)N1CCC(c2c(C(=O)NCCc3ccccc3)cnn2-c2ccc(F)cc2F)CC1 returned HepG2 viability -12.3%, TDP1 cell CPT 20.6µM*, TGFb SMAD3 inh inconclusive, TDP1 block 1.1% and TDP1 cell noCPT 18.4µM*.
For CC(=O)Oc1ccc2c(=O)c(-c3ccccc3)coc2c1 the results were HepG2 viability 2.9%, TDP1 cell CPT 3.4%, TGFb SMAD3 inh 8.0%, TDP1 block 2.4%, IL1B secr inh -21.6 and TDP1 cell noCPT inconclusive.
For CCOc1ccc(NC(=O)CSc2oc(-c3ccco3)nc2S(=O)(=O)c2ccccc2)cc1 the results were HepG2 viability -12.9%, TDP1 cell CPT inconclusive, TGFb SMAD3 inh -22.5%, TDP1 block 5.9% and TDP1 cell noCPT inconclusive.
For O=C(CCc1ccccc1)Nc1ccc(F)cc1F the results were HepG2 viability -3.3%, TDP1 cell CPT 3.8%, TGFb SMAD3 inh 0.0%, TDP1 block 5.9%, IL1B secr inh -22.3 and TDP1 cell noCPT -5.0%.
Cc1ccc(S(=O)(=O)NCCc2csc(-c3cccc(F)c3)n2)cc1 was read as HepG2 viability -43.3%, TDP1 cell CPT 20.6µM*, TGFb SMAD3 inh inconclusive, TDP1 block 6.5% and TDP1 cell noCPT 14.6µM*.
`O=C(c1ccc2oc(CCCc3ccccc3)nc2c1)N1CCCC1` gave HepG2 viability -1.6%, TDP1 cell CPT 16.4µM*, TGFb SMAD3 inh 0.0%, TDP1 block 3.8%, IL1B secr inh -4.1 and TDP1 cell noCPT inconclusive.
COc1cc(CC(=O)NCCc2ccc(S(N)(=O)=O)cc2)cc(OC)c1OC was read as HepG2 viability -4.3%, TDP1 cell CPT -3.8%, TGFb SMAD3 inh 1.6%, TDP1 block 7.2%, IL1B secr inh 22.0 and TDP1 cell noCPT 2.8%.
Screening CN(C)c1ccc(-c2nc(-c3cccs3)c(-c3cccs3)[nH]2)cc1 returned HepG2 viability -33.7%, TDP1 cell CPT 10.3µM*, TGFb SMAD3 inh inconclusive, TDP1 block 11.6% and TDP1 cell noCPT 9.2µM*.
Screening COCCn1c(=O)[nH]c2cc(C(=O)N3CCN(c4ccccc4)CC3)ccc2c1=O returned HepG2 viability -26.6%, TDP1 cell CPT -29.3%, TGFb SMAD3 inh -5.8%, TDP1 block 6.8%, IL1B secr inh 3.8 and TDP1 cell noCPT inconclusive.
Screening CCN(CC)C(=O)c1cccc(-c2csc(C(O)(c3ccccc3)C(F)(F)F)n2)c1 (stereo not drawn) returned HepG2 viability -15.6%, TDP1 cell CPT inconclusive, TGFb SMAD3 inh inconclusive, IL1B secr inh -4.3 and TDP1 cell noCPT 16.4µM*.
Screening O=C(COc1cccc(C(F)(F)F)c1)NCC(c1ccco1)N1CCCC1 (stereo not drawn) returned HepG2 viability -30.4%, TDP1 cell CPT -9.8%, TGFb SMAD3 inh -12.6%, TDP1 block 1.0%, IL1B secr inh -23.3 and TDP1 cell noCPT inconclusive.
COc1ccc(NC(=O)c2cc(-c3ccccc3O)no2)cc1 was read as HepG2 viability 11.7%, TDP1 cell CPT -28.7%, TGFb SMAD3 inh 1.3%, TDP1 block 5.2% and TDP1 cell noCPT -29.1%.
Screening CCC(C(=O)NC(C)(C)C)n1c(C(c2ccccc2)c2ccccc2)nc2ccccc21 (stereo not drawn) returned TDP1 cell CPT 18.4µM*, IL1B secr inh -2.7 and TDP1 cell noCPT inconclusive.
O=C(CCCc1ccccc1)Nc1ccc(Br)cc1F was read as HepG2 viability -6.8%, TDP1 cell CPT 14.6µM*, TGFb SMAD3 inh -0.1%, IL1B secr inh -11.3 and TDP1 cell noCPT inconclusive.
